One sequence from publication PMC7862700, “An all-to-all approach to the identification of sequence-specific readers for epigenetic DNA modifications on cytosine” can be followed below.

Common to all, as to assay: DAPPL (digital affinity profiling via proximity ligation, sequencing); 10 mM Tris-HCl pH 7.5, 50 mM NaCl, 1 mM DTT, 4% glycerol, room temperature, 30 min; GST-TFs on glutathione beads, 16-mer random dsDNA library, 0.1% formaldehyde crosslink after washing; high values mean tight binding
The target of experiment [1] is T1, FLI1 (Homo sapiens, UniProt Q01543 1-452).
T1 sequence: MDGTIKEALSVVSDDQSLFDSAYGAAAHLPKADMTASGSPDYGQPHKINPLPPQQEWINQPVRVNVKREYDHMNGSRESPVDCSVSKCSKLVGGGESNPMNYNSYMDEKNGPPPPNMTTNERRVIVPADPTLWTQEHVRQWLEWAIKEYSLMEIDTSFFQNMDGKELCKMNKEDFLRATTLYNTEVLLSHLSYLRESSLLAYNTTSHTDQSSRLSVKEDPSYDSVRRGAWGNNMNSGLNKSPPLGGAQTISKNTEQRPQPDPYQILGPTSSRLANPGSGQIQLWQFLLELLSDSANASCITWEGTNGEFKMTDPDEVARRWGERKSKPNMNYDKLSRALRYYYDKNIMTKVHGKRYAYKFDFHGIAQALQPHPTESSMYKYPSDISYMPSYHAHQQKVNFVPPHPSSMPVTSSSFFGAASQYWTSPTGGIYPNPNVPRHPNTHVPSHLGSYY
As to conditions: protein: recombinant; tags: N-terminal GST; dsDNA, one strand shown. The method, boiled down: (§1)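 Pools were built from human transcription factors expressed in yeast as GST fusions, captured on glutathione beads and DNA-barcoded, along with a tag-only sample. Incubation with 200 nmole of a 16-mer random double-stranded DNA library lasted 30 min at room temperature in Tris/NaCl/DTT/glycerol buffer, and was followed by washing, 0.1% formaldehyde crosslinking, proximity ligation, PCR amplification and Illumina NextSeq500 sequencing. Binding signal is the quotient of each hexamer's read frequency for a factor and its frequency for the tag-only sample.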

Experiment [2] concerns the target T2, ELK1 (Homo sapiens, UniProt P19419 1-428).
T2 sequence: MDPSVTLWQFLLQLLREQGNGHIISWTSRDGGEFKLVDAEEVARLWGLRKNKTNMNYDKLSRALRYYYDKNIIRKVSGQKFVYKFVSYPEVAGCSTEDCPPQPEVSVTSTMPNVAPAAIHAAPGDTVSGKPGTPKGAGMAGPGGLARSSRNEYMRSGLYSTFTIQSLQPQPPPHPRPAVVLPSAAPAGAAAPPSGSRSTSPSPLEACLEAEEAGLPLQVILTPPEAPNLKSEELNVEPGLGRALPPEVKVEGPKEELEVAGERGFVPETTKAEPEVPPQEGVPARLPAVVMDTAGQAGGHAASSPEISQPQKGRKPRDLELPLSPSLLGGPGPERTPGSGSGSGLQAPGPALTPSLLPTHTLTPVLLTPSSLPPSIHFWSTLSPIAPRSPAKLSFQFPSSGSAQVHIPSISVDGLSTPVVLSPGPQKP
As to conditions: protein: recombinant; tags: N-terminal GST; dsDNA, one strand shown. The method, boiled down:
as §1

For experiment [3], the target named is T3, GABPA (Homo sapiens, UniProt Q06546 1-454).
T3 sequence: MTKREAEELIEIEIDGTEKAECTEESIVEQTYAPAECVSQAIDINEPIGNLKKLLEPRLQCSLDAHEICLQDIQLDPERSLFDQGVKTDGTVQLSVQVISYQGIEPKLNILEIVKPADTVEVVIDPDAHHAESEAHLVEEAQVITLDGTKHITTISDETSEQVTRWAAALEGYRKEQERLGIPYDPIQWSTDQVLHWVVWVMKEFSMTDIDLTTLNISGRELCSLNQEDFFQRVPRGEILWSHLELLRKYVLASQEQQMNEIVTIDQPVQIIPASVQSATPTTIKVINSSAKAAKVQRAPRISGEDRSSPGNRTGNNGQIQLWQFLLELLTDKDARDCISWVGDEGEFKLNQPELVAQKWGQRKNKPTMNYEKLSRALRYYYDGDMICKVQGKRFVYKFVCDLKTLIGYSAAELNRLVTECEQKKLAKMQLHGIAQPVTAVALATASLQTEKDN
As to conditions: protein: recombinant; tags: N-terminal GST; dsDNA, one strand shown. In short, it runs like this:
as §1

Experiment [4] concerns the target T4, ERG (Homo sapiens, UniProt P11308 1-479).
T4 sequence: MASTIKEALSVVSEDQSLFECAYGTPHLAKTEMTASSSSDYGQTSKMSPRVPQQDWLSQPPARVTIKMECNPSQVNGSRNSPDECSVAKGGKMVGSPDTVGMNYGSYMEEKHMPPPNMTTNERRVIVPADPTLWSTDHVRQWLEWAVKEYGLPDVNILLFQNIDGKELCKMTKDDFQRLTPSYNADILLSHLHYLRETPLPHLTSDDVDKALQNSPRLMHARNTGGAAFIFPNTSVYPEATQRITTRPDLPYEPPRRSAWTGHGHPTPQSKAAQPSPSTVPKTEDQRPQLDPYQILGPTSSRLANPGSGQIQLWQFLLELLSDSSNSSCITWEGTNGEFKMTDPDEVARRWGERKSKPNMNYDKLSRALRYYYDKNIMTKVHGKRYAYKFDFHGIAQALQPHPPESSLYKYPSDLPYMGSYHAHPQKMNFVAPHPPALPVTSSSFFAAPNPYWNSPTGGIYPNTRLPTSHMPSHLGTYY
As to conditions: protein: recombinant; tags: N-terminal GST; dsDNA, one strand shown. The method, boiled down: as §1

Experiment [5] has as its target ELF1 (Homo sapiens, UniProt P32519 1-619). Conditions: protein: recombinant; tags: N-terminal GST; dsDNA, one strand shown. In short, it runs like this: as §1
Experiment [6] addresses T5, EHF (Homo sapiens, UniProt Q9NZC4 1-300).
T5 sequence: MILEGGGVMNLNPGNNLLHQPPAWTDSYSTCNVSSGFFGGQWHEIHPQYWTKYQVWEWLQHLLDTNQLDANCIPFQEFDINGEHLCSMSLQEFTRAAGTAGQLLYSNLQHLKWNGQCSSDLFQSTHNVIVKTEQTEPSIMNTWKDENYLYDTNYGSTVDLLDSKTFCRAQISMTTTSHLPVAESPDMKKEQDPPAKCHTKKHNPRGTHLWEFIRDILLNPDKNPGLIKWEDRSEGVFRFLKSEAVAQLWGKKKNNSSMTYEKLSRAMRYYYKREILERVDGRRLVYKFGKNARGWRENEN
Conditions: protein: recombinant; tags: N-terminal GST; dsDNA, one strand shown. In short, it runs like this: as §1

In experiment [7] the target is SPI1 (Homo sapiens, UniProt P17947 1-270). As to conditions: protein: recombinant; tags: N-terminal GST; dsDNA, one strand shown. In short, it runs like this:
as §1

The target in experiment [8] is SPIB (Homo sapiens, UniProt Q01892 1-262). As to conditions: protein: recombinant; tags: N-terminal GST; dsDNA, one strand shown. The method, boiled down:
as §1

In experiment [9] the target is T6, ELK3 (Homo sapiens, UniProt P41970 1-407).
T6 sequence: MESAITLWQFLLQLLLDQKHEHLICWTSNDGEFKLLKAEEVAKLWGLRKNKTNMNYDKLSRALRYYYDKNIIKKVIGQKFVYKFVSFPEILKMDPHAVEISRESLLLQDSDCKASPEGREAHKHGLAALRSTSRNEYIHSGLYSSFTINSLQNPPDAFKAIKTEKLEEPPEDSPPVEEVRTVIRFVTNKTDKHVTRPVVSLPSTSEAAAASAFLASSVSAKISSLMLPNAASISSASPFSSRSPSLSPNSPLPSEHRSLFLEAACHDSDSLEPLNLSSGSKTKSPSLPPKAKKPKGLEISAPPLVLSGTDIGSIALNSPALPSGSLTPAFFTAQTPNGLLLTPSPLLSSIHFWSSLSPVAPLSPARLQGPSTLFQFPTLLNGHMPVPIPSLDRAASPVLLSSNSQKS
As to conditions: protein: recombinant; tags: N-terminal GST; dsDNA, one strand shown. The method, boiled down: as §1

The target of experiment [10] is T7, FEV (Homo sapiens, UniProt Q99581 1-238).
T7 sequence: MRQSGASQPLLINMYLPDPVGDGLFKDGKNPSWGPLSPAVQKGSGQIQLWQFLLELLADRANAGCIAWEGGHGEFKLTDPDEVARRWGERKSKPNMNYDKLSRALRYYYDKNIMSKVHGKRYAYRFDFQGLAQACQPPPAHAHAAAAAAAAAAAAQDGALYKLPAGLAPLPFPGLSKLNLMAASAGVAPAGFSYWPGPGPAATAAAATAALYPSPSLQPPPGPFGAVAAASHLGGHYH
As to conditions: protein: recombinant; tags: N-terminal GST; dsDNA, one strand shown. The method, boiled down: as §1

For experiment [11], the target named is ETV5 (Homo sapiens, UniProt P41161 1-510). As to conditions: protein: recombinant; tags: N-terminal GST; dsDNA, one strand shown. In short, it runs like this:
as §1

Experiment [12] concerns the target HSF1 (Homo sapiens, UniProt Q00613 1-529). Conditions: protein: recombinant; tags: N-terminal GST; chain copies: 3; dsDNA, one strand shown. In short, it runs like this:
as §1

Experiment [13] has as its target T8, SPIC (Homo sapiens, UniProt Q8N5J4 1-248).
T8 sequence: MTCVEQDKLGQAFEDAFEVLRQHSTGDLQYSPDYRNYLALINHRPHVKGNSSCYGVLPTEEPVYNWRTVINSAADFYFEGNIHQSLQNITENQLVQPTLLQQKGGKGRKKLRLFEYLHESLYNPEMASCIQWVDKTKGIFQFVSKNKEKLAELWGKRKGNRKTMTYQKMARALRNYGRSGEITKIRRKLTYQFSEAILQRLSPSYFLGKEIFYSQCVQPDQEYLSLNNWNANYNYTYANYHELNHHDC
As to conditions: protein: recombinant; tags: N-terminal GST; dsDNA, one strand shown. The method, boiled down:
as §1

Experiment [14] addresses ELF4 (Homo sapiens, UniProt Q99607 1-663). Conditions: protein: recombinant; tags: N-terminal GST; dsDNA, one strand shown. The method, boiled down:
as §1

Experiment [15] concerns the target T9, ELK4 (Homo sapiens, UniProt P28324-2 1-405).
T9 sequence: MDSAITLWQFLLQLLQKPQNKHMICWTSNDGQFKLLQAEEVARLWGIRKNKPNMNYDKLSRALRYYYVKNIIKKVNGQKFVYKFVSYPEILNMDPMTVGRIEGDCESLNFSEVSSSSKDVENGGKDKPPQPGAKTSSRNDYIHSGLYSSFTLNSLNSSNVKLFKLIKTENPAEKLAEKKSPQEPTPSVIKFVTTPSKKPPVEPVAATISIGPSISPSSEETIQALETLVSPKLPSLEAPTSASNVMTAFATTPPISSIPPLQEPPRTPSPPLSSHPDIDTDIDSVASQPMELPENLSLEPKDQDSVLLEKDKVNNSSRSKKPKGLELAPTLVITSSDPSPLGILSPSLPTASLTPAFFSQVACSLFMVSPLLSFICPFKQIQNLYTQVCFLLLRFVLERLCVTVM
As to conditions: protein: recombinant; tags: N-terminal GST; dsDNA, one strand shown. In short, it runs like this: as §1

The target in experiment [16] is T10, ETV2 (Homo sapiens, UniProt O00321 1-342).
T10 sequence: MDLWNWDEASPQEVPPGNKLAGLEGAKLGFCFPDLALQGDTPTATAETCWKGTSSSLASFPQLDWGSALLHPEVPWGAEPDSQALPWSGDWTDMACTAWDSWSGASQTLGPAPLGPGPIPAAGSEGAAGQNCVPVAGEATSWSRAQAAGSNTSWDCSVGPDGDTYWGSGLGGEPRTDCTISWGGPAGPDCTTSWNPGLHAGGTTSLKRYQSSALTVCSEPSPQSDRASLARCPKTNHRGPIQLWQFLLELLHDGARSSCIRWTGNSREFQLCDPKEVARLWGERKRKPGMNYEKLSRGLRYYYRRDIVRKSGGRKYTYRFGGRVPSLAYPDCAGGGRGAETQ
As to conditions: protein: recombinant; tags: N-terminal GST; dsDNA, one strand shown. In short, it runs like this:
as §1

Experiment [17] concerns the target T11, ELF3 (Homo sapiens, UniProt P78545 1-371).
T11 sequence: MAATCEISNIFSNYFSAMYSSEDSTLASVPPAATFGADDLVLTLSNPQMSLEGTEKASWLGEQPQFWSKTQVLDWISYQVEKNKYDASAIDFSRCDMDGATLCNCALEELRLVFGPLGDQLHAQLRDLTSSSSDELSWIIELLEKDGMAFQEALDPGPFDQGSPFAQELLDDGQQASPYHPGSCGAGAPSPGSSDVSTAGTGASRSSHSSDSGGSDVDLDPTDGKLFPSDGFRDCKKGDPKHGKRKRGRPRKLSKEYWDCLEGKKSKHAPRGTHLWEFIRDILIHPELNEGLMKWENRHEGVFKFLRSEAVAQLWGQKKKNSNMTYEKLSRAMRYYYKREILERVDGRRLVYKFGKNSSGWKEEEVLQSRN
Conditions: protein: recombinant; tags: N-terminal GST; dsDNA, one strand shown. The method, boiled down: as §1

Experiment [18] concerns the target CRX (Homo sapiens, UniProt O43186 1-299). As to conditions: protein: recombinant; tags: N-terminal GST; dsDNA, one strand shown. The method, boiled down: as §1
Experiment [19] addresses ETV1 (Homo sapiens, UniProt P50549 1-477). As to conditions: protein: recombinant; tags: N-terminal GST; dsDNA, one strand shown. The method, boiled down: as §1

ELF4, sequence (Q99607 whole entry): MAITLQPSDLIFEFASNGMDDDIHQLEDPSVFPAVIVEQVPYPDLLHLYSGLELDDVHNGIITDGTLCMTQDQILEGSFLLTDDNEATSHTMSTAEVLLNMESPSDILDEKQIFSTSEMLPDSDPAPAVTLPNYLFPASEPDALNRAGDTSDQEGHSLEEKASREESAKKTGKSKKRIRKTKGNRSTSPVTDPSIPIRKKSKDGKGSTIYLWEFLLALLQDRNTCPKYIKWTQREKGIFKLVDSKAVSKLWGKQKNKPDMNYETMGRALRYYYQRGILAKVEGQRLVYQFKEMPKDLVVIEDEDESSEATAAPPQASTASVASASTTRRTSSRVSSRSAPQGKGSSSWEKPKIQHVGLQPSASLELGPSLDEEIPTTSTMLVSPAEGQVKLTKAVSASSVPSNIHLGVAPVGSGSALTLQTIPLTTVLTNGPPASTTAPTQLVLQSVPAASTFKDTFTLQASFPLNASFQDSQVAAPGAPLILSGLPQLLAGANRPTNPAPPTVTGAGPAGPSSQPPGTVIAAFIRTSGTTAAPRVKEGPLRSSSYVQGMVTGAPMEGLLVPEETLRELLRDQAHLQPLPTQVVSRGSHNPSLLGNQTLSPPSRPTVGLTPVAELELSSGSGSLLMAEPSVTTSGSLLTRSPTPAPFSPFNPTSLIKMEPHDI
HSF1, sequence (Q00613 whole entry): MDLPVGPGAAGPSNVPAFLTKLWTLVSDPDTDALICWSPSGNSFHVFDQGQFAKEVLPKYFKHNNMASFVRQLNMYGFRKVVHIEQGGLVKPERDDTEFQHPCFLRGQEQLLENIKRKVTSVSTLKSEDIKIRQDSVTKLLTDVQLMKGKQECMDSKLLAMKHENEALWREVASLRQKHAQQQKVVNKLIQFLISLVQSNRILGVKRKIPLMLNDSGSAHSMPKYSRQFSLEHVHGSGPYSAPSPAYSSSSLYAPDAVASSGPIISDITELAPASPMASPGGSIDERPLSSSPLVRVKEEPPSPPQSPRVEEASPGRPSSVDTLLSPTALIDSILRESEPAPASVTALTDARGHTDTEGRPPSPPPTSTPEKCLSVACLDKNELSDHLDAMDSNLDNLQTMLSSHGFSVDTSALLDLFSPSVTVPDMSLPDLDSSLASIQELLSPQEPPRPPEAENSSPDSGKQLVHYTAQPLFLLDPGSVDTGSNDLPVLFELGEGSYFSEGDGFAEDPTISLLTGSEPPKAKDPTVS
ELF1, sequence (P32519 whole entry): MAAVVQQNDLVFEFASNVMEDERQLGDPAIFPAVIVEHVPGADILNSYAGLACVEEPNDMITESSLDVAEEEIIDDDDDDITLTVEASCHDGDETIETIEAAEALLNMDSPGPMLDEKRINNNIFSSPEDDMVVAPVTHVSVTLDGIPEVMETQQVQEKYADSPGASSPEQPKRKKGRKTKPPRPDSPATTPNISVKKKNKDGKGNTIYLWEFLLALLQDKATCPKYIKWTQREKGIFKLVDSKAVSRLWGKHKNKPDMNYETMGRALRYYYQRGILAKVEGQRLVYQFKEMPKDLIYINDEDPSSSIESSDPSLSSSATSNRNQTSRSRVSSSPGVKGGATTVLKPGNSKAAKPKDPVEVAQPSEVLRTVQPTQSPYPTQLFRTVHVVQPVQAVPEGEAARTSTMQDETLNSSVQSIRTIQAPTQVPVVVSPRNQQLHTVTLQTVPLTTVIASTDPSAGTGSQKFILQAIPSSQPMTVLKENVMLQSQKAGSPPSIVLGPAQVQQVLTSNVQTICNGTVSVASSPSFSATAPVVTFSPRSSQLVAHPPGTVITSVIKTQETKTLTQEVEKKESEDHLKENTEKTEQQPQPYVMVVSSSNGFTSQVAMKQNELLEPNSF
ETV5, sequence (P41161 whole entry): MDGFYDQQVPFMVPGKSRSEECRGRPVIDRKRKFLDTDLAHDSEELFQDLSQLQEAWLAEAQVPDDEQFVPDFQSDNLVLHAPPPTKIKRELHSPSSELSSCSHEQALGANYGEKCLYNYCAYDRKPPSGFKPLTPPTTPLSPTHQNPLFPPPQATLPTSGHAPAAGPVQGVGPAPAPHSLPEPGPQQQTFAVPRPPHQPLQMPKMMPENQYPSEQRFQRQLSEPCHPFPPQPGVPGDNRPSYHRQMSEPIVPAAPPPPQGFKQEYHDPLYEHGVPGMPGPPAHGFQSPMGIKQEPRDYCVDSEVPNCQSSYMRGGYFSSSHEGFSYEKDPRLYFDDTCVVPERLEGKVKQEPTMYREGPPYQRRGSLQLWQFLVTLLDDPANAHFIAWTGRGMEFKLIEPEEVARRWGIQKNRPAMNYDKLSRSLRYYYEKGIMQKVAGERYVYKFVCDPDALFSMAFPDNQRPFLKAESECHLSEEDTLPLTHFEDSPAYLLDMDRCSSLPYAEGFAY
CRX, sequence (O43186 whole entry): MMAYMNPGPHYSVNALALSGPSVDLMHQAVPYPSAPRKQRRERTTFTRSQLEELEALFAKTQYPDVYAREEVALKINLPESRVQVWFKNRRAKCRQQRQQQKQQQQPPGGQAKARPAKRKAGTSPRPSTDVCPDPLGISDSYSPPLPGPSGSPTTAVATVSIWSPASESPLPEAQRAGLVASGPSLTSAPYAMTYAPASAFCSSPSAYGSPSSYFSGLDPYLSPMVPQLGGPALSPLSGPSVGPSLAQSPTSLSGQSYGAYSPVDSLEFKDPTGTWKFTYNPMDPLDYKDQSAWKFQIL
SPIB, sequence (Q01892 whole entry): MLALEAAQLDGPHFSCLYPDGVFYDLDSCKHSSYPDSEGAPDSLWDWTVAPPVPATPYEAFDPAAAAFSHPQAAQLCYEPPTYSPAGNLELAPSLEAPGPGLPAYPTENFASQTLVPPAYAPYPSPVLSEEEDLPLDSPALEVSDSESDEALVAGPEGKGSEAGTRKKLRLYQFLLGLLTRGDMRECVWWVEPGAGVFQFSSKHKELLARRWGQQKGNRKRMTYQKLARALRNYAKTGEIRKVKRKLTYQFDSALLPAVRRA
ETV1, sequence (P50549 whole entry): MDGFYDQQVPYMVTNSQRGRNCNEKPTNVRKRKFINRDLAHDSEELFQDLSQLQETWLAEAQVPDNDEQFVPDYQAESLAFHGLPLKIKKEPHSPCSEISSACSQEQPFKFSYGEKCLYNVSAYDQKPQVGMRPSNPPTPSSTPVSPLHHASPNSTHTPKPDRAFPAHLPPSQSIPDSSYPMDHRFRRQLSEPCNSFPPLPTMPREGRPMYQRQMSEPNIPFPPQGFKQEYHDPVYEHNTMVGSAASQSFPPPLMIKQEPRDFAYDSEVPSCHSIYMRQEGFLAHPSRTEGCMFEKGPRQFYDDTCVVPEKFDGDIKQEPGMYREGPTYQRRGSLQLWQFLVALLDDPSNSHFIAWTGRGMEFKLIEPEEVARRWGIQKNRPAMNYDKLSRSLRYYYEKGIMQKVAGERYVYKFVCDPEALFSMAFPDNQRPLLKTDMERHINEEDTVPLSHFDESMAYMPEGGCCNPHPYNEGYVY

Turning to AATTTG, the binding signal was 1.35 fold enrichment (6-mer frequency, TF over GST control) in experiment [1]; 1.22 fold enrichment (6-mer frequency, TF over GST control) in [2]; 1.33 fold enrichment (6-mer frequency, TF over GST control) in [3]; 1.26 fold enrichment (6-mer frequency, TF over GST control) in experiment [4]; 1.26 fold enrichment (6-mer frequency, TF over GST control) in experiment [5]; 1.23 fold enrichment (6-mer frequency, TF over GST control) in [6]. The binding signal in experiment [7] is 1.33 fold enrichment (6-mer frequency, TF over GST control); in [8], 1.34 fold enrichment (6-mer frequency, TF over GST control); in experiment [9] it was 1.12 fold enrichment (6-mer frequency, TF over GST control); in [10] it was 1.39 fold enrichment (6-mer frequency, TF over GST control); in [11], 1.25 fold enrichment (6-mer frequency, TF over GST control); in experiment [12], 1.26 fold enrichment (6-mer frequency, TF over GST control). The binding signal in experiment [13] is 1.41 fold enrichment (6-mer frequency, TF over GST control); in [14] it was 1.26 fold enrichment (6-mer frequency, TF over GST control); in experiment [15], 1.34 fold enrichment (6-mer frequency, TF over GST control); in experiment [16] it was 1.16 fold enrichment (6-mer frequency, TF over GST control); in [17], 1.32 fold enrichment (6-mer frequency, TF over GST control); in experiment [18], 1.33 fold enrichment (6-mer frequency, TF over GST control). Besides, the binding signal in experiment [19] was 1.28 fold enrichment (6-mer frequency, TF over GST control).
